Laboratory results: PubChem BioAssay AID624086 (Broad Institute, 2012)

Experiment: TCF/LEF luciferase signal increase in HEK293T – cell-based, firefly luciferase, dry powder, orthogonal assay for GSK3b inhibitor project, dose response (AID 624086)
Conditions: HEK293T TCF/LEF firefly luciferase reporter, 24 h; series mostly up to 26 µM; activity change, negative = inhibition: at the top concentration;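 active = fitted half-maximal effect concentration at or below the top concentration tested; inactive = the rest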

Activity change, negative = inhibition, inactive:
Cc1[nH]nc2c1C(c1cccc(F)c1)C1=C(CC(C)(C)CC1=O)N2 (stereo unspecified) -8.21%
CC1(C)CC(=O)C2=C(C1)Nc1n[nH]c(C(F)(F)F)c1C2c1c(F)cccc1F (stereo unspecified) -2.81%
COc1ccccc1C1C2=C(CC(C)(C)CC2=O)Nc2n[nH]c(C(C)(C)C)c21 (stereo unspecified) 0.194%
CNC(=O)c1cn(-c2ccccc2)nc1-c1ccc(OC)cc1 5.1%
COc1ccccc1C1C2=C(CC(C)(C)CC2=O)Nc2onc(C)c21 (stereo unspecified) -0.313%
COc1ccccc1C1C2=C(CC(C)(C)CC2=O)Nc2ccccc21 (stereo unspecified) 0.0477%
O/N=C/c1cn(-c2ccccc2)nc1-c1ccccc1 0%
Cc1[nH]nc2c1C(C)C1=C(CC(C)(C)CC1=O)N2 (stereo unspecified) -0.0284%
COc1ccccc1[C@H]1C2=C(CC(C)(C)CC2=O)Nc2n[nH]c(C(F)(F)F)c21 -2.25%
COc1cccc(C2C3=C(CC(C)(C)CC3=O)Nc3n[nH]c(C)c32)c1 (stereo unspecified) -1.76%
CC1(C)CC(=O)/C(=C\c2cccc(F)c2C(F)(F)F)C(=Nc2cc(C(F)(F)F)[nH]n2)C1 3.06%
COc1ccccc1C1C2=C(CCCC2=O)Nc2n[nH]c(C)c21 (stereo unspecified) -0.107%
CN(C)Cc1cn(-c2ccccc2)nc1-c1ccccc1 3.06%
Cc1[nH]nc2c1C(c1ccc(C#N)cc1)C1=C(CC(C)(C)CC1=O)N2 (stereo unspecified) 3.06%
COc1ccccc1[C@@H]1C2=C(CC(C)(C)CC2=O)Nc2n[nH]c(C)c21 -0.562%
Cc1ccccc1C1C2=C(CC(C)(C)CC2=O)Nc2n[nH]c(C)c21 (stereo unspecified) -2.29%
CC1(C)CC(=O)C2=C(C1)Nc1n[nH]c(C(F)(F)F)c1C2c1cc(F)ccc1C(F)(F)F (stereo unspecified) 1.02%
Cc1ccc(-c2nn(-c3ccccc3)cc2/C=N/O)cc1 -0.588%
CC(C)COc1ccc(-c2nn(-c3ccccc3)cc2/C=N/O)cc1 0%
CC1(C)CC(=O)C2=C(C1)Nc1n[nH]c(C(F)(F)F)c1C2c1cc(F)ccc1F (stereo unspecified) -1.69%
COc1ccccc1-c1c2c(nc3n[nH]c(C)c13)CCC2=O -0.105%
COc1ccc(-c2nn(-c3ccccc3)cc2C(=O)N(C)C)cc1 0%
O/N=C/c1cn(-c2ccccc2)nc1-c1ccc(F)cc1 -4.44%
O/N=C/c1cn(-c2ccccc2)nc1-c1ccc(Cl)cc1 0%
Cc1[nH]nc2nc3c(c(-c4cccs4)c12)C(=O)CC(C)(C)C3 1.45%
COc1ccc(-c2nn(-c3ccccc3)cc2CO)cc1 1.06%
Cc1[nH]nc2c1C(c1ccc(C(F)(F)F)cc1)C1=C(CC(C)(C)CC1=O)N2 (stereo unspecified) -0.0415%
Cc1[nH]nc2nc3c(cc12)C(=O)CC(C)(C)C3 -0.107%
COc1ccc(C2C3=C(CC(C)(C)CC3=O)Nc3n[nH]c(C)c32)cc1 (stereo unspecified) 0%
COc1ccc(-c2nn(-c3ccccc3)cc2C(=O)O)cc1 -0.717%
Cc1[nH]nc2c1C(c1ccc3c(c1)OCO3)C1=C(CC(C)(C)CC1=O)N2 (stereo unspecified) 0%
